TGFb inhibitor: qHTS for Inhibitors of TGF-b; Potency, µM (series often up to 46.1 µM), for inactives: at the highest dose activity, negative = inhibition, hits mostly inhibitors; 1.2% of 410,000 active; HepG2 CAGA-GFP TGF-b/SMAD3 reporter, GFP fluorescence, 18 h; TGF-beta stimulated, 500 pg/mL final; note: potency is the fitted concentration of half-maximal effect; % is set by controls: 0 for no effect and ±100 for the full control effect; nearly all actives have a fitted effect of over 65% in size
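Read-out: total well GFP (ex488/em500-530) summed from mean per-cell fluorescence. Cells: HEPG2 CAGA-GFP, 1% FBS DMEM, 18 h at 37 degrees C with 500 pg/mL final TGF-beta. Unstimulated wells served as the full-inhibition control; stimulated DMSO wells = 0%.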
HepG2 tox: qHTS for Inhibitors of TGF-b: Cytotox Counterscreen | 0.76% of 410,000 active | HepG2 CAGA-GFP viability, ATP luminescence, 18 h | Potency, µM (series often up to 46.1 µM), for inactives: top-dose activity change, negative = cytotoxicity, hits mostly cytotoxic | AID 588856, 2011; note: potency is the fitted concentration of half-maximal effect
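HepG2 CAGA-GFP cells (1000/well, DMEM with 1% FBS) received compound, then TGF-beta at 500 pg/mL final, and were incubated 18 hours at 37 degrees C. Viability was read by CellTiter-Glo luminescence. Media-only wells were set as complete cell-killing and DMSO as no toxicity.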
uPA generation: qHTS for Inhibitors of Cell Surface uPA Generation; cell surface uPA generation assay, qHTS; Potency, µM (doses to about 38.3 µM), for the others: top-dose activity change, negative = inhibition, usual class: inhibitors; 0.31% of 330,000 active; active = well fitted inhibition curve with a large enough effect; inconclusive = small, poorly fitted or top-dose-only effect; inactive = no such curve, though single readings can be large or run the other way; tested in mouse RAW 264.7 cells; note: potency is the fitted concentration of half-maximal effect; % is set by controls: 0 for no effect and ±100 for the full control effect; nearly all actives have a fitted effect of over 55% in size
Giardia kill: Small Molecules that selectively kill Giardia lamblia: qHTS. activity change, % at 7.66 µM, hits read low. AID 540267, 2011. 0.15% of 340,000 active. Giardia lamblia trophozoite viability; in the data active = activity change below about -80%; inconclusive = between about -30% and that limit;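 note: parasites exposed to compound for two days anaerobically before the ATP read; % is set by controls: 0 for no effect and ±100 for the full control effect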
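ATP-content bioluminescence gauges trophozoite survival. Cells (100/well) receive compound and incubate anaerobically for 48 hrs at 37 deg C; detection reagent follows for 15-30 min at room temperature.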
ATXN viability: Viability Counterscreen for Primary qHTS for Inhibitors of ATXN expression; S2 cells (HEK-293 line with an ATXN2-luciferase reporter) viability, CellTiter-Fluor protease fluorescence, 24 h; AID 651635, 2014; 0.49% of 400,000 active; Potency, µM (highest dose often 56.7 µM), most hits filed as cytotoxic; note: potency is the fitted concentration of half-maximal effect; nearly all actives have a fitted effect of over 40% in size
ATXN2 expr inh: Primary qHTS for Inhibitors of ATXN expression. HEK-293 ATXN2-luciferase reporter, luminescence, 24 h. Potency, µM (top dose mostly 57 µM), for the others: top-dose activity change, negative = inhibition, hits mostly inhibitors. 0.72% of 360,000 active; note: potency is the fitted concentration of half-maximal effect; % is set by controls: 0 for no effect and ±100 for the full control effect; nearly all actives have a fitted effect of over 55% in size
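qHTS (up to 57 uM final) was run with 24 h compound exposure of reporter cells at 37 °C. Each well was multiplexed: SteadyGlo luminescence measured ATXN2-luciferase expression after a fluorogenic Gly-Phe-AFC viability readout (25 uM final).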
* hit, by the source's call; i = inactive; ? = inconclusive; / = not tested or not shown; [ ] = another dose, or the depositor's remark. Compounds with a hit are over-represented: about 2.6% of the library has one in this group of screens. Unless noted, calls come from the whole dose curve; as a rule, active = well fitted curve in the direction sought with a large enough effect; inconclusive = small, poorly fitted or top-dose-only effect, or another doubt; inactive = no such curve, though single readings can be large; an effect the other way counts as inactive or inconclusive.

SMILES	TGFb inhibitor	HepG2 tox	uPA generation	Giardia kill	ATXN viability	ATXN2 expr inh
C=CCNc1nc(NCCCN2CCCC2=O)c2sc(-c3ccccc3)cc2n1	?	-13.5%	/	/	i	-30.8%
CC(=O)NC(c1cc(F)c2cccnc2c1O)C1CC1 (stereo not drawn)	?	-44.3%	?	-19.5	?	?
C/C(=N\NC(=O)CSCc1ccccc1Cl)c1cc(O)ccc1O	-18.2%	-29.3%	2.51µM*	-8.5	?	?
C[C@@H]1CN(Cc2ccc3c(c2)CN(Cc2cccc4c2OCO4)CCO3)C[C@H](C)O1	/	/	/	/	i	/
COc1ccc(OC)c2sc(N(CCN(C)C)C(=O)/C=C/c3cccs3)nc12	?	15.8µM*	-1.9%	-14.9	/	?
Cc1ccc(C(c2nnnn2Cc2ccccc2)N2CCN(Cc3ccncc3)CC2)cc1 (stereo not drawn)	-4.1%	0.9%	/	19.0	/	/
Nc1nc2ccccc2n1C(=O)c1ccccc1	0.1%	-57.6%	2.82µM*	?	?	/
Cc1ccc(S(=O)(=O)n2cc(-c3ccccc3)c3ccccc32)cc1	?	10.6%	1.12µM*	2.4	?	1.9%
N/C(=N\OC(=O)N1CCOCC1)c1ccc(Br)cc1	8.0%	-30.5%	10µM*	-25.7	i	/
CC(C)CN(C(=O)COC(=O)C12CC3CC(CC(C3)C1)C2)c1c(N)n(Cc2ccccc2)c(=O)[nH]c1=O	2.5%	2.9%	-5.5%	-0.5	22.4µM*	14.1µM*
CCOc1ccc(NC(=O)NC(C)c2c(-n3cccc3)sc3c2CCN(CC)C3)cc1 (stereo not drawn)	?	-14.5%	/	/	/	/
COc1cc(=O)n2c(c1C(=O)NCc1ccco1)CCN(C(=O)c1ccc(C)c(C)c1)CC2	/	/	/	/	i	/
CCCn1nc([N+](=O)[O-])c(C(C#N)c2nc3ccccc3o2)c(Cl)c1=O (stereo not drawn)	?	-33.4%	-4.0%	-12.0	i	38.5%
O=S(=O)(Nc1c(Br)cc(Br)c2cccnc12)C1CCCCC1	-12.3%	-3.6%	/	-7.8	/	/
CSCCOC(=O)c1[nH]c2c(c1C)C(=O)CC(c1ccco1)C2 (stereo not drawn)	?	-11.6%	?	-3.0	?	-16.6%
COc1ccc(-c2sc3ccc(OC)cc3c2-c2ccc(OCCN3CCOCC3)cc2)cc1	23.8%	-64.2%	-14.2%	-23.7	i	-20.6%
Cc1ccc(C)c(N(CC(=O)Nc2cc(Cl)ccc2Oc2ccccc2)S(C)(=O)=O)c1	?	-1.1%	-4.1%	5.6	i	-0.9%
OC1CCCN(Cc2c3ccccc3cc3ccccc23)C1 (stereo not drawn)	-12.8%	-12.0%	?	12.9	i	17.8µM*
COC(c1ccc2c(c1)CN(C(=O)Cn1nc(C)c3ccccc3c1=O)CCO2)C1CCCCC1 (stereo not drawn)	/	/	/	/	i	/
O=C(NCC1CCCCC1)c1ccc(=O)[nH]c1	2.0%	4.3%	-3.0%	-12.9	i	15.8%
CCCCOc1cccc(OCC(=O)Nc2nc3ccccc3[nH]2)c1	14.1µM*	12.6µM*	-2.0%	0.9	i	-17.2%
CCn1c2ccccc2nc2cc3c(cc21)c(Cl)c(=O)c1ccccc13	17.8µM*	-119.4%	/	/	/	/
Cc1onc(-c2ccccc2)c1CNS(=O)(=O)c1ccccc1	0.0%	11.2µM*	-1.7%	-16.6	i	-19.7%
C[N+]1(CC(=O)c2ccc3c(c2)CCCC3)CCOCC1	1.7%	-11.6%	/	/	/	/
O=C(CCl)Nc1cccc(Oc2cnccn2)c1	15.8µM*	-97.4%	?	1.2	22.4µM*	?
SMILES	TGFb inhibitor	HepG2 tox	uPA generation	Giardia kill	ATXN viability	ATXN2 expr inh
Cc1ncc2c(c1CNC(=O)/C=C/c1cccs1)CCN(C(=O)c1noc3c1CCCC3)C2	/	/	/	/	i	/
Nc1ccc(Oc2cccc(Oc3ccc(N)cc3)c2)cc1	-17.8%	-22.5%	-5.2%	-29.2	i	1.78µM*
COc1ccc(-c2nc3ccc(NC(=O)CO)cc3c(=O)n2Cc2cccc(Cl)c2)cc1COc1ccc(NC(C)=O)cc1	/	/	/	-5.2	/	/
COc1ccc(C(=O)/C=C/c2cn(CC(O)CN3CCc4ccccc43)c3ccccc23)cc1 (stereo not drawn)	-18.5%	-22.4%	/	/	/	0.0%
C[N+]1(CC(=O)c2ccc(I)cc2)CCOCC1	-2.7%	2.5%	/	/	/	/
N#Cc1cc2c(nc1SCc1ccncc1)CCC2	12.6µM*	-38.7%	-14.2%	-2.5	i	27.2%
CC(C)c1ccc(C2C3=C(CC(C)(C)CC3=O)NC3=C2C(=O)c2ccccc23)cc1 (stereo not drawn)	?	-10.1%	-7.2%	0.2	14.1µM*	?
Cc1ccc(CSc2nc3c(c(N(C)C)n2)CCCC3)cc1	?	-5.6%	1.4%	16.7	i	-19.2%
CCOC(=O)/C(=C/c1ccc(N2CCC(c3ccccc3)=N2)cc1)C(C)=O	1.4%	-31.7%	1.0%	1.5	/	1.89µM*
CC1(C)CN(C(=S)Nc2ccc(F)cc2F)C1=O	0.9%	-0.4%	4.3%	-6.6	i	-11.2%
COc1cccc(Nc2c(C(N)=O)cnc3c(C)cc(S(=O)(=O)c4cccc(C(=O)N(C)C)c4)cc23)c1	/	/	/	/	/	-13.9%[25.6 µM]
Fc1cc(Br)ccc1Nc1c2c(nc3nc(-c4cccs4)nn13)CCCC2	10µM*	-49.3%	/	/	i	7.4%
Cc1ccc(S(=O)(=O)N2CCCCC2CCNC(=O)C(=O)NCCc2ccco2)cc1 (stereo not drawn)	-27.4%	5.3%	1µM*	-5.9	i	-17.9%
COc1ccccc1C1CN(Cc2cccc(OCCO)c2)Cc2ccccc2O1 (stereo not drawn)	/	/	/	/	i	/
Cc1[nH]c2ccccc2c1CCNCc1ccc(C=CC(=O)NO)cc1	/	/	/	/	/	119.6%
c1ccc(CNc2nc(N3CCN(Cc4ccccc4)CC3)nc3ccccc23)cc1	?	28.2µM*	-16.9%	0.2	i	?
Cc1cc(/C=C/c2ccnc3ccccc23)ccc1N(C)C	-27.0%	-44.2%	/	/	/	/
CCn1cc(Cl)c(C(=O)N2N=C(c3ccc4ccccc4c3)CC2c2ccccc2O)n1 (stereo not drawn)	7.08µM*	-44.7%	-3.6%	-3.0	?	17.8µM*
CC(=O)c1cccc(NC(=O)COc2ccccc2C(=O)Nc2ccccc2)c1	-28.9%	-12.1%	/	/	/	/
CCOC(=O)C1=C(C)NC(C)=C(C(=O)OCCNC(=O)c2cccnc2)C1c1cccc([N+](=O)[O-])c1 (stereo not drawn)	4.7%	3.4%	10.0%	21.1	i	1.2%
CC(C)C(NS(C)(=O)=O)c1nnc2n1CCN(Cc1ccc(Cl)cc1)CC2 (stereo not drawn)	/	/	/	/	i	/
CC(=O)Nc1ccc(/C=C/C(=O)c2ccc3c(c2)OCCO3)cc1	?	-61.5%	-2.8%	1.8	i	0.2%
